From the supplement of paper PMC8699584 come the findings set out here.

What is called cell viability is a read-out of living cells in per cent, often relative to untreated cells.

One assay concerns Molm13. The experiment in a line: cell viability relative to DMSO control (bortezomib = 0%); higher = less growth inhibition. The following applies: 10 nM; 72 h. The method, boiled down: (§1)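 Using 384-well plates, a set of 679 approved and investigational compounds was tested once at 10 nM against acute myeloid leukemia cells (1000 cells per well in 50 µL) over 72 h, with the whole screen done in duplicate. Viability readout relied on CellTiter-Glo luminescence measured on an EnVision reader. For each plate, linear regression mapped values between positive-control-treated cells at 0% and DMSO-treated cells at 100%.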

In the next assay the test system is Mv4-11. The assay is described as above. As to conditions: 10 nM; 72 h. An outline of the steps: as §1

Where a name gives a salt, the structure may show the parent alone. ± gives the standard deviation of the averaged measurements.

`CC(C)c1cnn2c(NCc3ccccc3)cc(NCCCCCCN)nc12`: the cell viability in the assay on Molm13 was found to be 105 ± 20%; in the assay with Mv4-11 it was 84 ± 18%.

For the molecule `CCOc1cc(/C=C(\C#N)C(N)=O)cc(CSc2ccccc2)c1O`, the cell viability was 101 ± 44% with Molm13 and 115 ± 15% in the assay on Mv4-11.

Regarding `CC(=O)CC(c1ccccc1)c1c(O)c2ccccc2oc1=O` (stereo unspecified) [Warfarin], the figures for the cell viability in the assay on Molm13 and in the assay on Mv4-11 were 109 ± 8.2% and 103 ± 7%, respectively.

Consider `C=CC(=O)Nc1cccc(C)c1Nc1ncc2cc(-c3c(Cl)c(OC)cc(OC)c3Cl)ccc2n1`, for which the values for the cell viability in the assay with Molm13 and in the assay with Mv4-11 were 112 ± 22% and 112 ± 1.2%, respectively.

Regarding `CN1CCN(c2cccc(Nc3nc4c(-c5ccc(S(C)(=O)=O)cc5)cccn4n3)c2)CC1`, the cell viability stood at 118 ± 14% with Molm13 and 101 ± 7.2% with Mv4-11.

`N#Cc1ccc2[nH]c(O)c(-c3ccc(CN4CCOCC4)cn3)c2c1`: the cell viability in the assay on Molm13 stood at 112 ± 0.85%; in the assay on Mv4-11 it was 106 ± 5.3%.

`COc1ccc(C2CC(=O)c3c(O)cc(OC4OC(COC5OC(C)C(O)C(O)C5O)C(O)C(O)C4O)cc3O2)cc1OC` (stereo unspecified) [Methyl hesperidin]: the cell viability with Molm13 came to 109 ± 12%; with Mv4-11, 117 ± 20%.

`O=C(c1cccc(Cl)c1F)N1CCN(Cc2cccc(Nc3nccs3)n2)CC1`: the cell viability in the assay on Molm13 was 95.9 ± 11%; in the assay with Mv4-11, 115 ± 9.6%.

With `Cc1cc(Nc2cc(CN3CCOCC3)c3nc(C)c(Cc4ccc(Cl)cc4F)n3n2)n[nH]1`, the cell viability with Molm13 is 82.5 ± 8.9%; in the assay with Mv4-11, 113 ± 2%.

On to `COc1cc(Nc2ncc(F)c(Nc3ccc4c(n3)N(COP(=O)(O)O)C(=O)C(C)(C)O4)n2)cc(OC)c1OC` [R788 (Fostamatinib) Disodium], for which the cell viability in the assay on Molm13 came out at 92 ± 3.9%; in the assay on Mv4-11, 96.4 ± 10%.

On to `COc1ccc(Cl)c(Nc2nc3ccccc3nc2NS(=O)(=O)c2cccc(NC(=O)C(C)(C)N)c2)c1` [Pilaralisib (XL147)], for which the cell viability was 117 ± 4% in the assay with Molm13 and 110 ± 11% with Mv4-11.

On to `CNC(=O)c1cc(Oc2ccc(NC(=O)Nc3ccc(Cl)c(C(F)(F)F)c3)cc2)ccn1` [Sorafenib tosylate], for which the cell viability in the assay on Molm13 was 63.1 ± 6.6%; with Mv4-11 it was 69.2 ± 10%.

Turning to `Nc1cccc(-c2cc3c(Oc4cccc(O)c4)ncnc3[nH]2)c1`, the values for the cell viability with Molm13 and in the assay on Mv4-11 were 101 ± 14% and 112 ± 13%, respectively.

`CN(C)Cc1cccc(N=C(c2ccccc2)c2c(O)[nH]c3cc(C(=O)N(C)C)ccc23)c1`: the cell viability in the assay on Molm13 came out at 108 ± 4.4%; with Mv4-11, 111 ± 12%.

In the case of `O=C1c2ccccc2C(=O)C1c1ccccc1` [Phenylindione], the cell viability was found to be 95.7 ± 6.6% with Molm13 and 114 ± 1.8% in the assay with Mv4-11.

In the case of `CSc1cccc(Nc2ncc3cc(-c4c(Cl)cccc4Cl)c(=O)n(C)c3n2)c1`, the values for the cell viability in the assay with Molm13 and with Mv4-11 were 92.8 ± 10% and 101 ± 7.8%, respectively.

On to `C#Cc1cccc(Nc2ncnc3cc(OCCOC)c(OCCOC)cc23)c1` [Erlotinib], for which the results for the cell viability in the assay on Molm13 and in the assay on Mv4-11 were 102 ± 6.9% and 102 ± 10%, respectively.

As for `Cc1cc(N)c2ccccc2[n+]1CCCCCCCCCC[n+]1c(C)cc(N)c2ccccc21` [Dequalinium chloride], the cell viability came to 92.3 ± 15% in the assay with Molm13 and 96.3 ± 16% in the assay with Mv4-11.

As to `Cc1cccc(-c2[nH]c(C(C)(C)C)nc2-c2ccc3c(c2)OCO3)n1`, the cell viability with Molm13 worked out at 118 ± 26%; with Mv4-11 it was 107 ± 20%.

With `COc1cc2ncnc(Nc3ccc(O)cc3)c2cc1OC`, the results for the cell viability with Molm13 and in the assay with Mv4-11 were 116 ± 5% and 102 ± 7.1%, respectively.

As to `CC(C)(C#N)c1ccc(N2C(=O)OCc3cnc4ccc(-c5cnc6ccccc6c5)cc4c32)cc1`, the cell viability in the assay with Molm13 is 93.6 ± 11%; in the assay with Mv4-11 it was 102 ± 9.2%.

`CC(C)(C)c1cc(NC(=O)Nc2ccc(-c3cn4c(n3)sc3cc(OCCN5CCOCC5)ccc34)cc2)no1` [Quizartinib (AC220)]: the cell viability in the assay on Molm13 amounted to 9.37 ± 9.1%; with Mv4-11, 3.71 ± 2.9%.

Take `C=CC(=O)Nc1cc2c(Nc3ccc(F)c(Cl)c3)ncnc2cc1OCCCN1CCOCC1` [Canertinib dihydrochloride]: the figures for the cell viability with Molm13 and in the assay on Mv4-11 were 101 ± 3.2% and 111 ± 6.1%, respectively.

For `Cc1ccc(F)c(NC(=O)Nc2ccc(-c3cccc4[nH]nc(N)c34)cc2)c1`, the values for the cell viability in the assay with Molm13 and in the assay with Mv4-11 were 72.2 ± 9.9% and 97.7 ± 10%, respectively.

On to `CNC(=O)Nc1cc(Oc2cncc(C)c2)c(-c2ccc(OCC(C)(C)O)nc2)cn1`, for which the cell viability in the assay with Molm13 is 101.5 ± 0.58%; in the assay on Mv4-11, 101 ± 6.8%.

`O=c1c(-c2ccc(O)cc2)coc2cc(O)cc(O)c12` [Genistein]: the cell viability amounted to 104 ± 4.5% in the assay on Molm13 and 122 ± 24% with Mv4-11.

With `NC(=O)c1ccccc1Nc1ccnc(Nc2cccc(O)c2)n1`, the cell viability is 106 ± 34% in the assay with Molm13 and 89.2 ± 14% with Mv4-11.

Turning to `C[C@H]1[C@H](C)CC[C@]2(C(=O)O)CC[C@]3(C)C(=CC[C@@H]4[C@@]5(C)C[C@@H](O)[C@H](O)[C@@](C)(CO)[C@@H]5CC[C@]43C)[C@H]12` [Asiatic acid], the cell viability in the assay with Molm13 was 107 ± 22%; with Mv4-11, 103 ± 4.2%.

For `Cc1nc(Nc2cnn(C3CCNCC3)c2)nc2c1N(C)C(=O)c1cc3ccccc3cc1N2C`, the cell viability in the assay on Molm13 stood at 95.6 ± 2.2%; in the assay with Mv4-11 it was 104.2 ± 0.14%.

Consider `CCc1cnn2c(NCc3ccc[n+]([O-])c3)cc(N3CCCC[C@H]3CCO)nc12`, for which the cell viability turned out to be 93.2 ± 28% in the assay with Molm13 and 86.6 ± 15% with Mv4-11.

Turning to `CC(=O)c1cnc2ccc(-c3cc(Cl)c(O)c(Cl)c3)nc2c1N[C@H]1CC[C@H](CN(C)C)CC1`, the cell viability in the assay on Molm13 worked out at 95.1 ± 17%; in the assay on Mv4-11 it was 80.6 ± 6.8%.

For the molecule `COc1cc2c(Oc3ccc(NC(=O)C4(C(=O)Nc5ccc(F)cc5)CC4)cc3F)ccnc2cc1OCCCN1CCOCC1`, the values for the cell viability in the assay on Molm13 and in the assay with Mv4-11 were 14.3 ± 2.5% and 15.8 ± 33%, respectively.

Consider `O=[N+]([O-])c1ccc(-c2nc(-c3ccc(F)cc3)c(-c3ccncc3)[nH]2)cc1`, for which the cell viability in the assay on Molm13 worked out at 99.9 ± 5.5%; in the assay on Mv4-11, 101 ± 5.5%.
